According to PubChem BioAssay:
Active and inactive are the calls of the source. No stated cut-off is given here; in the data, active means inhibition above about 31%; inactive means the rest.

assay: 384-well plate pilot, post-Golgi transport modulator project, inhibition of yeast transport mutant growth (AID 636); details: absorbance 615 nm, about 18 h, hits give high values

Compound	inhibition
Clc1ccccc1-c1nnc2sc(-c3ccccn3)nn12	-1.97% (inactive)
COc1ccc(Cl)c(N2CCN(CCCNC(=O)Nc3ccc(C)cc3)CC2)c1	-5.34% (inactive)
COc1ccc(Cl)cc1N1CCN(CCNC(=O)Nc2ccccc2C)CC1	-4.93% (inactive)
C=CCn1c(Cc2csc(N)n2)nnc1SCC(=O)OCC	-2.63% (inactive)
COc1cc2nc(N3CCN(C(=O)C4COc5ccccc5O4)CC3)nc(N)c2cc1OC (stereo unspecified)	-0.65% (inactive)
CC(=O)Nc1ccc(S(=O)(=O)N2CCN(Cc3ccncc3)CC2)cc1	-5.13% (inactive)
C[C@]12CC[C@@H]3c4ccc(OC(=O)c5ccccc5)cc4CC[C@H]3[C@@H]1CC[C@@H]2O	2.73% (inactive)
CCN(c1ccccc1)S(=O)(=O)c1ccc(F)cc1C	-1.04% (inactive)
CC(=O)Nc1cccc(NC(=O)CSc2nnnn2C)c1	-5.39% (inactive)
COc1ccccc1N1CCN(Cc2nc(N)nc(Nc3ccc(C)c(Cl)c3)n2)CC1	-1.3% (inactive)
COc1cccc(-c2cc(C(=O)Nc3cc(C)n(Cc4ccc(Cl)cc4)n3)no2)c1	-6.35% (inactive)
CC(=O)C(Sc1ncnc2c1nnn2-c1ccc(F)cc1)C(=O)N(C)C (stereo unspecified)	-3.12% (inactive)
Cc1ccccc1NS(=O)(=O)c1ccc(NC(=O)c2ccco2)cc1	-2.34% (inactive)
Cc1cc(-n2c(C)cc(C(=O)CSc3nnnn3-c3ccc(Cl)cc3)c2C)no1	-3.73% (inactive)
c1ccc(OCCOc2ncnc3sccc23)cc1	-0.26% (inactive)
O=S(=O)(c1ccc(Oc2ccc(-c3nnco3)cc2)nc1)N1CCC(Cc2ccccc2)CC1	-4.11% (inactive)
COc1cccc(CN2C(=O)C3(C(C#N)=C(N)OC4=C3C(=O)CCC4)c3ccccc32)c1 (stereo unspecified)	84.2% (active)
COC(=O)Nc1nc2ccc(Sc3ccccc3)cc2[nH]1	3.25% (inactive)
CC(C)c1ccc(-c2nc(N3CCOCC3)[nH]c(=O)c2C#N)cc1	-6.4% (inactive)
COc1ccc2oc(C)c(C(=O)Cn3ccnc3)c2c1	1.69% (inactive)
O=C(CCN1CCOCC1)Nc1ccc2c(c1)CCC2	-5.26% (inactive)
